Structures are written as SMILES. The panel holds about 79,000 compounds, 15% with a hit somewhere; the sample as a whole holds those more often. Values without a mark were called inactive. Calls of active or inactive are those of the source. No stated cut-off is given here; in the data, active means growth inhibition above about 70%; inactive means the rest.

The nature of the assay: NCI Yeast Anticancer Drug Screen. Data for the cln2 rad14 strain (AID 165).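 Further: 0% = growth equal to vehicle treated cultures.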 Conditions: S. cerevisiae cln2 rad14 strain, at 50.0 µM, stronger effect = higher value. Summed up:
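Growth of compound-exposed yeast (cln2 rad14 genotype) measured and expressed as inhibition relative to vehicle.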
`COc1cc(/C=N/NC(=O)CN(C)C)cc(OC)c1N(CCCl)CCCl`: the growth inhibition is 17.9%.

On to `CCOP(=O)(O)C1CCCC(C)[N-]1.CCOP(=O)(O)C1CCCC(C)[N-]1.[Cu+2]` (configuration not stated), for which the growth inhibition was 45.2%.

Turning to `NC(Cc1ccc(Cl)cc1)c1nn[nH]n1` (configuration not stated), the growth inhibition was -22.4%.

Turning to `Cc1cc(C)[c]([Hg][Cl])c(C)c1`, the growth inhibition was 96.2% (active).

For the compound `[CH3][Sb]([CH3])([CH3])([I])[I]`, the growth inhibition is -12.7%.

Turning to `C=C1CC2C3CC=C4CC(OC(C)=O)CCC4(C)C3CCC2(C)C1=O` (configuration not stated), the growth inhibition is 0.55%.

`CCCC(C)SP(=S)(SC(C)CCC)SC(C)CCC` (configuration not stated): the growth inhibition is -43.3%.

`CCCC[S][Sn]([CH2]CCC)([CH2]CCC)[S]CCCC`: the growth inhibition was 89.2% (active).

As to `COP1(=S)OCC2CCC[C@@H]2O1` (some centres not stated), the growth inhibition is 3.2%.

Turning to `CCOC(C(=O)O)(c1ccccc1)c1ccccc1`, the growth inhibition was -10.1%.

`NC(CP(=O)(O)O)C(=O)O` (configuration not stated): the growth inhibition was -55.2%.

Regarding `CCC12C=CCN3CCC4(C(=C(C(=O)OC)C1)Nc1ccccc14)[C@H]32` (some centres not stated), the growth inhibition is -8%.

With `N#CCN(CC#N)[N+](=O)[O-]`, the growth inhibition is -6%.

In the case of `O=CNC(CSC(c1ccccc1)c1ccccc1)C(=O)O` (configuration not stated), the growth inhibition is -26.4%.

As for `O=C(COc1ccccc1Cl)Nc1ccc[n+](Cc2ccc(S(=O)(=O)F)cc2)c1`, the growth inhibition is -42.2%.

For `O=C1CCCN1CC#CCN1C[C@@H]2C3CCC(C3)[C@@H]2C1`, the growth inhibition is 29.4%.

Take `CC(=O)OC1CC2(O)C3CCC4CC(O)CCC4(C)C3CCC2(C)C1C1=CC(=O)OC1` (configuration not stated): the growth inhibition was -6.4%.

The values are drawn from PubChem BioAssay (NCI).
